Assay [1] in a line: antimalarial activity against Dd2 strain (AID 2302;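 active = growth inhibition above 50% at the single 2 µM test dose, taken to imply half-maximal potency below 2 µM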;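 also: 0% = DMSO untreated growth and 100% = chloroquine plus artemisinin killed control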). The note with it: P. falciparum Dd2 in RBCs, LDH growth readout, 72 h; at 2 µM; hits give high values.
Assay [2] is described as follows: human hepatoma cell viability loss – ATP luminescence, cytotoxicity control for P. falciparum antimalarial project, primary screen (AID 2303;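 active = inhibition above 50%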;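 also: 0% = DMSO wells and 100% = digitonin-killed cells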). The note with it: HepG2 viability, 24-48 h, at 10 µM, hits give high values.
Assay [3] addresses L-lactate dehydrogenase (Plasmodium falciparum (isolate CDC / Honduras)) (UniProt Q27743). The assay can be described thus: PfLDH activity inhibition – cell lysate, 3D7 strain, counter-screen for P. falciparum growth inhibition project (AID 2304).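 Also: 0% = vehicle and 100% = reference inhibitor.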 The settings on record: P. falciparum 3D7 crude extract, LDH APAD/NBT absorbance; at 2 µM; hits give high values. A general note: Counterscreens check selectivity or assay interference.

Assay [4] in a line: inhibition of 3D7 malaria parasite growth – strain 3D7 (AID 2306).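 Also: 0% = DMSO wells and 100% = chloroquine plus artemisinin control wells.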 The settings on record: P. falciparum 3D7 erythrocytic growth, LDH absorbance, 72 h; at 2 µM; hits give high values.
For assay [5], the target named is Calcium-dependent protein kinase 1 (Plasmodium falciparum (isolate 3D7)) (UniProt P62344). The assay can be described thus: PfCDPK1 kinase inhibitors, biochemical, TCAMS library (AID 1159585; cut-off not given, nearly all actives have IC50 up to about 0.98 µM;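 also: inhibitors leave more ATP so luminescence rises with inhibition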). The note with it: recombinant PfCDPK1, Kinase-Glo ATP depletion luminescence. On the technique in general: Kinase-Glo measures the ATP left after a reaction by luminescence.

Assay [6] has as its target Plasmodium falciparum protein kinase 6 (PK6, PF3D7_1337100) (UniProt Q8IDW1). Put plainly: PfPK6 kinase inhibitors, biochemical, TCAMS library (AID 1159586). The settings on record: recombinant PfPK6, Kinase-Glo ATP depletion luminescence.
The target of assay [7] is Protein kinase 7 (PK7), Plasmodium falciparum 3D7 (PF3D7_0213400) (UniProt Q7YTF7). The assay can be described thus: inhibition of Plasmodium PK7 catalytic activity – biochemical, TCAMS antimalarial set, Kinase-Glo luminescence (AID 1159587). The settings on record: recombinant PfPK7, Kinase-Glo ATP depletion luminescence.
The target of assay [8] is Calcium-dependent protein kinase 4 (Plasmodium falciparum (isolate 3D7)) (UniProt Q8IBS5). Put plainly: PfCDPK4 kinase inhibitors, biochemical, TCAMS library (AID 1159588; cut-off not given, nearly all actives have IC50 up to about 0.91 µM). The note with it: recombinant PfCDPK4, Kinase-Glo ATP depletion luminescence.

A number with no mark means an inactive call. For some of these results: Measured potencies and affinities stand elsewhere. Calls of active or inactive are those of the source. Unless noted, no rule for the calls is given here.

Chain of Plasmodium falciparum protein kinase 6 (PK6, PF3D7_1337100) (Q8IDW1 1-305): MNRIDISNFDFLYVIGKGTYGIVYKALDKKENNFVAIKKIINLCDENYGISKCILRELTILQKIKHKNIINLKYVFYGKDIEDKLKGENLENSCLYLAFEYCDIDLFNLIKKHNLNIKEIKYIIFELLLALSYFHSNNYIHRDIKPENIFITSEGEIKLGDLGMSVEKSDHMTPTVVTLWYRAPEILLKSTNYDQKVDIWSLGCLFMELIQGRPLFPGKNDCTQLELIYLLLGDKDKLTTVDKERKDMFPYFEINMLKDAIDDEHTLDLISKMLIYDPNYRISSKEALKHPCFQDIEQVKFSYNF
Chain of Calcium-dependent protein kinase 1 (Plasmodium falciparum (isolate 3D7)) (P62344 whole entry, looked up): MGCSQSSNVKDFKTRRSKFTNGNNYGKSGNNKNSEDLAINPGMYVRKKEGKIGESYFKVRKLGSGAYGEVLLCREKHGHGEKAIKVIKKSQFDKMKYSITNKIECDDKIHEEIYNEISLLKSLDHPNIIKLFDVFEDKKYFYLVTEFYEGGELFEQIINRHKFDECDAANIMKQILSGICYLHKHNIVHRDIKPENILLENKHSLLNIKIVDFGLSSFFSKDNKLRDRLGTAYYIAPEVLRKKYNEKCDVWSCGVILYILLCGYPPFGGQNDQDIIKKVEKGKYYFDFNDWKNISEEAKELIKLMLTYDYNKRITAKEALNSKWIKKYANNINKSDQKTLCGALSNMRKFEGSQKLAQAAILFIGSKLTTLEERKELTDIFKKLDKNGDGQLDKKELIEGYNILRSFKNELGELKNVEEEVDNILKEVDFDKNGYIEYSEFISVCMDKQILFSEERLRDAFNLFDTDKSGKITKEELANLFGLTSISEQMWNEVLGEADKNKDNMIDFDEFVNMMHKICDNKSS
Chain of Protein kinase 7 (PK7), Plasmodium falciparum 3D7 (PF3D7_0213400) (Q7YTF7 1-343): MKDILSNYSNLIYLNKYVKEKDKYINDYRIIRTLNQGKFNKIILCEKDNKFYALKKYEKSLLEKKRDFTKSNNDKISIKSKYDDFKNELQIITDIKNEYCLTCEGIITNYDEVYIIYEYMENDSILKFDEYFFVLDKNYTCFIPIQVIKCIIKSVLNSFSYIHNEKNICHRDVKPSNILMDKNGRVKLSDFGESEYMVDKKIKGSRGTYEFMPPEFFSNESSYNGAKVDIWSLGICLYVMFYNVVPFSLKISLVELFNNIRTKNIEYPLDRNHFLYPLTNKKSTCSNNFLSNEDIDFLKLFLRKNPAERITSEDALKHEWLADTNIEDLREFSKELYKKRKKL
Chain of Calcium-dependent protein kinase 4 (Plasmodium falciparum (isolate 3D7)) (Q8IBS5 whole entry, looked up): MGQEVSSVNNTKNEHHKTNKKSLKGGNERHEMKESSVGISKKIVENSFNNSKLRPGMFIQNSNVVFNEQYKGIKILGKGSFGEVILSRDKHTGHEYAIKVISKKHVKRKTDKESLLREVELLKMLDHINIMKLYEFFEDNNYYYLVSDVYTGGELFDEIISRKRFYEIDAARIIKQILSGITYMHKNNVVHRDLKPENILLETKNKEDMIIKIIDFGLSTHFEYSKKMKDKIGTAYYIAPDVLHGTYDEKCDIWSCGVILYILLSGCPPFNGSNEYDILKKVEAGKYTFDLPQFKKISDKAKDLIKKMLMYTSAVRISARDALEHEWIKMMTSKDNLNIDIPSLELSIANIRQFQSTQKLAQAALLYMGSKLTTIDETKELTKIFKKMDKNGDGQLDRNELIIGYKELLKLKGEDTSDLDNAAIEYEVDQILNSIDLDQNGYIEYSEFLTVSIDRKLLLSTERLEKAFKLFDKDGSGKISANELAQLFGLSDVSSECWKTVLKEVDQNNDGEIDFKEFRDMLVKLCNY
Chain of L-lactate dehydrogenase (Plasmodium falciparum (isolate CDC / Honduras)) (Q27743 whole entry, looked up): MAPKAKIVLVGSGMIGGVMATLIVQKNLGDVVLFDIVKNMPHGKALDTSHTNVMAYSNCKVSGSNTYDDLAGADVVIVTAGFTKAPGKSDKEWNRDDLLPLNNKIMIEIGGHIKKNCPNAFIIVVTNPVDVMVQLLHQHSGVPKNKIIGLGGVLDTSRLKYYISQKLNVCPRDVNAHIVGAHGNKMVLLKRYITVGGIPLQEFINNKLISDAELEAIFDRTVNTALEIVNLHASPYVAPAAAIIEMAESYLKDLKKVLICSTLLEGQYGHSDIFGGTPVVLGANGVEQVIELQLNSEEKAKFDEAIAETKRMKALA

As to `CC(CCON1C(N)=NC(N)=NC1(C)C)c1ccc(Cl)cc1` (stereo not given), the growth inhibition is 97% (active) in assay [1] and 93% (active) in assay [4]. The inhibition (as a rule, the drop in the measured response relative to a control, in per cent) in assay [2] was 64% (active); in assay [3] it was -5%. Further, the result in assay [5], in assay [6], in assay [7] and in assay [8] was inactive.

As to `CN(c1ccc2c(c1)nc(NC(=O)C1(c3cc(F)ccc3F)CC1)n2C)c1ccnc(Nc2cccc(CS(C)(=O)=O)c2)n1`, the values for the growth inhibition in assay [1] and in assay [4] were 46% and 89% (active), respectively. The results for the inhibition in assay [2] and in assay [3] were 42% and 6%, respectively. Further, the result in assay [5], in assay [6], in assay [7] and in assay [8] was inactive.

With `O=C(NCCCN1CCC(N2CCCCC2)CC1)C1=Cc2cc(Br)ccc2OC1`, the growth inhibition was 19% in assay [1] and 100% (active) in assay [4]. The figures for the inhibition in assay [2] and in assay [3] were 26% and -1%, respectively. Further, the result in assay [5], in assay [6], in assay [7] and in assay [8] was inactive.

Take `CC(C)NC[C@@H](O)[C@H](Cc1ccccc1)NC(=O)c1cc2c3c(c1)c(C(C)C)cn3CCS(=O)(=O)N2C`: the growth inhibition in assay [1] is 99% (active); in assay [4], 98% (active). The figures for the inhibition in assay [2] and in assay [3] were 5% and -3%, respectively. The outcome in assay [5], in assay [6], in assay [7] and in assay [8] was inactive.

`c1cncc(NCc2ccc(-c3cc4ccncc4cc3OC3CCNCC3)s2)c1`: the growth inhibition in assay [1] was 19%; in assay [4], 100% (active). Moreover, the inhibition in assay [2] is 4%; in assay [3] it was 2%. The result in assay [5], in assay [6], in assay [7] and in assay [8] was inactive.

With `CCOc1ccccc1C1CCN(CCCCNC(=O)c2ccc(NC(=O)c3ccc(Cl)cc3)cc2)CC1`, the growth inhibition was 27% in assay [1] and 95% (active) in assay [4]. In addition, the inhibition in assay [2] was 13%; in assay [3], 1%. For the same compound, the outcome in assay [5], in assay [6], in assay [7] and in assay [8] was inactive.

On to `CC(C)N1CCN(C(=O)c2ccc(CNCCCN3CCN(c4cccc(Cl)c4Cl)CC3)o2)CC1`, for which the growth inhibition is 36% in assay [1] and 98% (active) in assay [4]. For the same compound, the inhibition is 41% in assay [2] and 1% in assay [3]. Also, the outcome in assay [5], in assay [6], in assay [7] and in assay [8] was inactive.

As to `O=C(Nc1ccc(-c2csc(-c3nc4ccccc4[nH]3)c2)cc1)Nc1ccc(Cl)c(Cl)c1`, the growth inhibition is 18% in assay [1] and 93% (active) in assay [4]. Besides, the results for the inhibition in assay [2] and in assay [3] were 75% (active) and -6%, respectively. For the same compound, the result in assay [5], in assay [6], in assay [7] and in assay [8] was inactive.

With `Nc1ncc(-c2ccsc2)c2ccc(-c3cc(NCc4ccccc4)ncn3)cc12`, the growth inhibition in assay [1] was 86% (active); in assay [4] it was 101% (active). Further, the inhibition in assay [2] is 0%; in assay [3] it was 3%. The result in assay [5], in assay [6], in assay [7] and in assay [8] was inactive.

Turning to `COc1ccc2ncc(F)c(CCN3CCC(NCc4cc5c(cn4)OCCS5)CC3)c2c1`, the growth inhibition in assay [1] was 40%; in assay [4], 89% (active). Also, the inhibition in assay [2] is 4%; in assay [3], -6%. The result in assay [5], in assay [6], in assay [7] and in assay [8] was inactive.

For `CCN(CC)c1nc(Nc2cc(C)ccc2C)nc(Nc2ccccc2O)n1`, the growth inhibition in assay [1] was 99% (active); in assay [4] it was 101% (active). Besides, the values for the inhibition in assay [2] and in assay [3] were -9% and 2%, respectively. For the same compound, the outcome in assay [5], in assay [6], in assay [7] and in assay [8] was inactive.

As for `COc1c(C2CCN(CCCCNC(=O)c3cc(-c4ccc(Cl)cc4)sc3C)CC2)ccc2c1CCCC2`, the figures for the growth inhibition in assay [1] and in assay [4] were 65% (active) and 101% (active), respectively. For the same compound, the inhibition in assay [2] was 61% (active); in assay [3] it was 2%. Besides, the outcome in assay [5], in assay [6], in assay [7] and in assay [8] was inactive.

For `CCC(=Cc1cccc([N+](=O)[O-])c1)C(=O)NCC1CCN(c2nc(N)c3cc(OC)c(OC)cc3n2)CC1`, the growth inhibition in assay [1] was 62% (active); in assay [4], 101% (active). Besides, the inhibition in assay [2] is 25%; in assay [3] it was 6%. Further, the outcome in assay [5], in assay [6], in assay [7] and in assay [8] was inactive.

For the compound `COc1ccc(C(=O)N2CCc3cc4nccc(N5CCN6CCC[C@H]6C5)c4cc32)cc1`, the growth inhibition in assay [1] is 50% (active); in assay [4] it was 98% (active). The inhibition was 1% in assay [2] and -12% in assay [3]. Besides, the outcome in assay [5], in assay [6], in assay [7] and in assay [8] was inactive.

Consider `CN1CCN(CCCN(Cc2ccc(-c3cccc(CNCc4ccc5c(c4)OCO5)c3)cc2)C(=O)Nc2ccccc2)CC1`, for which the figures for the growth inhibition in assay [1] and in assay [4] were 87% (active) and 101% (active), respectively. For the same compound, the inhibition in assay [2] is 51% (active); in assay [3], -7%. In addition, the result in assay [5], in assay [6], in assay [7] and in assay [8] was inactive.

Take `Fc1ccc(-c2cc(NCCCn3ccnc3)nc(-c3cccnc3)n2)cc1`: the growth inhibition in assay [1] is 70% (active); in assay [4] it was 99% (active). In addition, the inhibition in assay [2] is 11%; in assay [3], 0%. For the same compound, the result in assay [5], in assay [6], in assay [7] and in assay [8] was inactive.

Take `CC(=O)Nc1nc(C(=O)Nc2ccc(-c3ccc(-c4nc5c(C)cccc5[nH]4)cc3)cc2)cs1`: the growth inhibition in assay [1] was 53% (active); in assay [4], 101% (active). Further, the inhibition in assay [2] was 42%; in assay [3], -1%. Moreover, the outcome in assay [5], in assay [6], in assay [7] and in assay [8] was inactive.

Turning to `COc1ccc(-c2nc(NC(=O)CS(=O)(=O)c3ccc(OC)cc3)sc2C)cc1`, the growth inhibition in assay [1] was 89% (active); in assay [4] it was 95% (active). Also, the values for the inhibition in assay [2] and in assay [3] were 6% and -2%, respectively. For the same compound, the outcome in assay [5], in assay [6], in assay [7] and in assay [8] was inactive.

For `O=C(Nc1ccc(C(=O)N2CCN(CCN3CCN(c4cccc(C(F)(F)F)c4)CC3)CC2)cc1)c1ccc(C(F)(F)F)cc1`, the growth inhibition in assay [1] is 28%; in assay [4] it was 95% (active). The inhibition in assay [2] is 39%; in assay [3], 0%. Besides, the result in assay [5], in assay [6], in assay [7] and in assay [8] was inactive.

On to `CCc1ccccc1N=C1c2c(cccc2[N+](=O)[O-])C(=O)C1C(C)=O` (stereo not given), for which the growth inhibition in assay [1] is 96% (active); in assay [4], 99% (active). Besides, the inhibition is -6% in assay [2] and 4% in assay [3]. The outcome in assay [5], in assay [6], in assay [7] and in assay [8] was inactive.

These data come from PubChem BioAssay.
